# From PubChem BioAssay (NCATS)
# “And” between values parts separate entries of the source, which are not always exact repeats. Identical values can stand only once. Records with an inconclusive call do not appear. A call without a number means that no potency is given here. Some structures have more than one record in an assay (separate samples or runs), and their calls can disagree. The source made the active and inactive calls. The call rests on the fitted dose curve; in most records, active means well fitted inhibition curve with a large enough effect; inconclusive means small, poorly fitted or top-dose-only effect; inactive means flat fitted curve, though single readings scatter.
# Legend:
# [1] = system: CRL-7250; assay: Cytotoxic Profiling of Annotated Libraries Using Quantitative High-Throughput Screening (AID 1296008); conditions: Five cell lines viability, CellTiter-Glo ATP luminescence, 48-72 h; max response: stronger effect = lower value
# In short: (§1)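 Cytotoxicity was measured as CellTiter-Glo ATP luminescence, read after 10 min at room temperature. Compound treatment of the cells lasted 48 or 72 hr at 37 degrees Celsius in a qHTS format.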
# [2] = system: HEK293; assay: as above; conditions: Five cell lines viability, CellTiter-Glo ATP luminescence, 48-72 h; max response: stronger effect = lower value
# In short: as §1
# [3] = system: HaCat; assay: as above; conditions: Five cell lines viability, CellTiter-Glo ATP luminescence, 48-72 h; max response: stronger effect = lower value
# In short: as §1
# [4] = system: KB-3-1; assay: as above; conditions: Five cell lines viability, CellTiter-Glo ATP luminescence, 48-72 h; max response: stronger effect = lower value
# In short: as §1
# [5] = system: NIH3T3; assay: as above; conditions: Five cell lines viability, CellTiter-Glo ATP luminescence, 48-72 h; max response: stronger effect = lower value
# In short: as §1
# [6] = system: MCC-13; assay: qHTS assay to identify novel small-molecules to repurpose for Merkel cell carcinoma treatment (AID 1296009); conditions: MCC and control cell lines, CellTiter-Glo viability, 72 h; series mostly up to 46 µM
# In short: (§2)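 72 hr, 37 degree celsius; NPC 8-pt / MIPE 11-pt dose response; compound pinned in DMSO; CellTiter-Glo, 10 min RT, luminescence; normalized to no-cell and DMSO controls.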
# [7] = system: MKL-1; assay: as above; conditions: MCC and control cell lines, CellTiter-Glo viability, 72 h; series mostly up to 46 µM
# In short: as §2
# [8] = system: MKL-2; assay: as above; conditions: MCC and control cell lines, CellTiter-Glo viability, 72 h; series mostly up to 46 µM
# In short: as §2
# [9] = system: NIH3T3; assay: as above; conditions: MCC and control cell lines, CellTiter-Glo viability, 72 h; at 44.8 µM (top of the series) unless noted
# In short: as §2
# [10] = system: UISO; assay: as above; conditions: MCC and control cell lines, CellTiter-Glo viability, 72 h; series mostly up to 46 µM
# In short: as §2
# [11] = system: WaGa; assay: as above; conditions: MCC and control cell lines, CellTiter-Glo viability, 72 h; series mostly up to 46 µM
# In short: as §2
# [12] = system: PC49; assay: qHTS profiling for inhibitors of Plasmodium falciparum proliferation (AID 504749); conditions: P. falciparum in erythrocytes, SYBR Green DNA, 72 h; series mostly up to 28.7 µM
# In short: (§3)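 Infected RBCs, 0.3% parasitemia/2.5% Hct final; cpd 72 h, 37 C, 5% CO2; lysis buffer with saponin/triton/SYBR Green I, o/n RT dark; FI 485/535; norm. to artemisinin (0.29 uM) and DMSO.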
# [13] = system: SC27B; assay: as above; conditions: P. falciparum in erythrocytes, SYBR Green DNA, 72 h; series mostly up to 28.7 µM
# In short: as §3
# [14] = system: TAB109; assay: as above; conditions: P. falciparum in erythrocytes, SYBR Green DNA, 72 h; series mostly up to 28.7 µM
# In short: as §3
# [15] = system: TAB113; assay: as above; conditions: P. falciparum in erythrocytes, SYBR Green DNA, 72 h; series mostly up to 28.7 µM
# In short: as §3
# [16] = system: TAB165; assay: as above; conditions: P. falciparum in erythrocytes, SYBR Green DNA, 72 h; series mostly up to 28.7 µM
# In short: as §3
# [17] = system: W2; assay: as above; conditions: P. falciparum in erythrocytes, SYBR Green DNA, 72 h; series mostly up to 28.7 µM
# In short: as §3
# [18] = system: HACAT; assay: qHTS assay to identify novel small-molecules to repurpose for Merkel cell carcinoma treatment (AID 1296009); conditions: MCC and control cell lines, CellTiter-Glo viability, 72 h
# In short: as §2
# [19] = system: HEK293T; assay: as above; conditions: MCC and control cell lines, CellTiter-Glo viability, 72 h; at 44.8 µM (top of the series) unless noted
# In short: as §2
# [20] = system: MCC-26; assay: as above; conditions: MCC and control cell lines, CellTiter-Glo viability, 72 h; series mostly up to 46 µM
# In short: as §2
# [21] = at 44.8 µM (top of the series) unless noted
# Further: nearly all actives have a fitted effect of over 60% in size.
# Potency means the concentration at half of the fitted maximal effect.
structure (smiles),measurement,setting,value
CCN(CC)CCn1c(=O)c(Cc2ccc(OC)cc2)nc2ccccc21,max response,[1],-4.28% (inactive)
same,max response,[2],-12.9% (inactive)
same,max response,[3],-7.99% (inactive)
same,max response,[4],-9.16% (inactive)
same,outcome,[4],inactive
same,outcome,[5],inactive
same,Potency,[6],inactive
same,Potency,[7],inactive
same,Potency,[8],inactive
same,outcome,[9],inactive
same,Potency,[10],inactive
same,Potency,[11],inactive
COC(=O)Nc1nc2ccc(Sc3ccccc3)cc2[nH]1,Potency,[12],inactive
same,Potency,[13],inactive
same,Potency,[14],inactive
same,Potency,[15],inactive
same,Potency,[16],inactive
same,Potency,[17],inactive
same,Potency,[1],2.37 µM (active)
same,Potency,[2],473 nM (active) and 1.32 µM (active)
same,max response,[3],-7.21% (inactive)
same,Potency,[4],1.66 µM (active)
same,Potency,[5],668 nM (active)
same,Potency,[8],3.32 µM (active)
COc1nc(N)nc2c1ncn2[C@@H]1O[C@H](CO)[C@@H](O)[C@@H]1O,Potency,[12],inactive
same,Potency,[13],inactive
same,Potency,[14],inactive
same,Potency,[15],inactive
same,Potency,[16],inactive
same,Potency,[17],inactive
same,max response,[1],-2.22% (inactive) and 4.78% (inactive)
same,outcome,[2],inactive
same,outcome,[3],inactive
same,outcome,[4],inactive
same,max response,[5],-9.88% (inactive) and 4.97% (inactive)
same,outcome,[18]; [21],inactive
same,outcome,[19],inactive
same,Potency,[6],inactive
same,Potency,[7],inactive
same,Potency,[8],inactive
same,Potency,[10],inactive
same,Potency,[11],inactive and 18.7 µM (active)
CC(N)C12CC3CC(CC(C3)C1)C2 (centres undefined),Potency,[12],inactive
same,Potency,[17],6750 nM (active)
same,max response,[1],1.82% (inactive) and 3.28% (inactive)
same,max response,[2],-21.7% (inactive) and 2.38% (inactive)
same,max response,[3],2.96% (inactive) and 2.31% (inactive)
same,max response,[4],16.9% (inactive) and 3.92% (inactive)
same,outcome,[5],inactive
same,Potency,[6],inactive
same,Potency,[20],inactive
same,Potency,[7],inactive
same,Potency,[8],inactive
same,outcome,[9],inactive
same,Potency,[10],inactive
same,Potency,[11],inactive
O=C(O)c1cn(C2CC2)c2cc(N3CCNCC3)c(F)cc2c1=O,Potency,[12],inactive
same,Potency,[13],inactive
same,Potency,[14],2240 nM (active)
same,Potency,[15],inactive
same,Potency,[17],4550 nM (active)
same,max response,[1],-2.76% (inactive) and -7.47% (inactive)
same,outcome,[2],inactive
same,outcome,[3],inactive
same,max response,[4],-1.15% (inactive)
same,outcome,[4],inactive
same,outcome,[5],inactive
same,outcome,[18]; [21],inactive
same,outcome,[19],inactive
same,Potency,[6],inactive
same,Potency,[7],inactive
same,Potency,[8],inactive
same,outcome,[9],inactive
same,Potency,[10],inactive
same,Potency,[11],inactive
CCOC(=O)[C@H](CCc1ccccc1)N[C@H]1CCc2ccccc2N(CC(=O)O)C1=O,max response,[1],-7.52% (inactive)
same,Potency,[2],18.7 µM (active)
same,outcome,[3],inactive
same,max response,[4],4.39% (inactive)
same,outcome,[18]; [21],inactive
same,Potency,[6],inactive
same,Potency,[20],inactive
same,Potency,[7],inactive
same,Potency,[10],inactive
same,Potency,[11],inactive
O=P(O)(O)C(O)(Cc1cccnc1)P(=O)(O)O,Potency,[12],inactive
same,Potency,[13],inactive
same,Potency,[14],inactive
same,Potency,[15],inactive
same,Potency,[16],inactive
same,Potency,[17],inactive
same,max response,[1],-3.74% (inactive) and -13.5% (inactive) and 3.83% (inactive)
same,max response,[3],-18.6% (inactive)
same,outcome,[3],inactive
same,max response,[4],16.5% (inactive) and 4.21% (inactive) and 6.74% (inactive)
same,max response,[5],-4.1% (inactive) and 0.573% (inactive)
same,outcome,[5],inactive
same,outcome,[18]; at 4.96 µM (top of the series),inactive
same,outcome,[18]; at 44.8 µM (top of the series),inactive
same,outcome,[19],inactive
same,Potency,[6],inactive
same,Potency,[20],inactive
same,Potency,[7],inactive
same,Potency,[8],inactive
same,outcome,[9],inactive
same,Potency,[10],inactive
same,Potency,[11],inactive
COc1cc(NS(=O)(=O)c2ccc(N)cc2)nc(OC)n1,Potency,[12],inactive
same,Potency,[13],inactive
same,Potency,[14],inactive
same,Potency,[15],inactive
same,Potency,[16],inactive
same,Potency,[17],inactive
same,max response,[1],-1.11% (inactive) and -2.3% (inactive)
same,outcome,[3],inactive
same,max response,[4],3.08% (inactive)
same,outcome,[4],inactive
same,max response,[5],-5.03% (inactive) and -1.81% (inactive)
same,outcome,[18]; [21],inactive
same,Potency,[6],inactive
same,Potency,[20],inactive
same,Potency,[7],inactive
same,Potency,[8],inactive
same,Potency,[10],inactive
same,Potency,[11],inactive
CN(C)c1ccc(C(=C2C=CC(=[N+](C)C)C=C2)c2ccc(N(C)C)cc2)cc1,Potency,[12],1780 nM (active)
same,Potency,[13],501 nM (active)
same,Potency,[14],224 nM (active)
same,Potency,[15],355 nM (active)
same,Potency,[16],251 nM (active)
same,Potency,[17],120 nM (active)
same,Potency,[1],211 nM (active) and 59 nM (active)
same,Potency,[2],237 nM (active) and 105 nM (active)
same,Potency,[3],1.06 µM (active) and 935 nM (active)
same,Potency,[4],7.31 µM (active) and 93.5 nM (active)
same,Potency,[5],944 nM (active) and 372 nM (active)
same,Potency,[6],750 nM (active) and 743 nM (active)
same,Potency,[20],7.5 µM (active) and 4.69 µM (active)
same,Potency,[7],118 nM (active)
same,Potency,[8],94.4 nM (active) and 11.8 nM (active)
same,Potency,[10],841 nM (active) and 187 nM (active)
same,Potency,[11],596 nM (active) and 296 nM (active)
CCCCS(=N)(=O)CCC(N)C(=O)O (centres undefined),max response,[1],-8.66% (inactive)
same,max response,[2],-11.7% (inactive)
same,outcome,[3],inactive
same,max response,[4],-5.13% (inactive)
same,max response,[5],-0.0148% (inactive)
same,outcome,[18]; [21],inactive
same,Potency,[7],inactive
same,Potency,[10],inactive
same,Potency,[11],inactive
CCN(C)C(=O)Oc1cccc([C@H](C)N(C)C)c1,Potency,[12],inactive
same,Potency,[13],inactive
same,Potency,[14],inactive
same,Potency,[15],inactive
same,Potency,[16],inactive
same,Potency,[17],inactive
same,max response,[1],-5.92% (inactive) and -3.92% (inactive)
same,max response,[3],-4.32% (inactive)
same,outcome,[3],inactive
same,max response,[4],1.39% (inactive) and 1.13% (inactive)
same,max response,[5],1.74% (inactive) and -5.17% (inactive)
same,outcome,[18]; [21],inactive
same,outcome,[19],inactive
same,Potency,[6],inactive
same,Potency,[7],inactive
same,Potency,[8],inactive
same,Potency,[10],inactive
same,Potency,[11],inactive
